Source: PubChem
MITF inh = MITF inhibitors, primary screen, biochemical, AlphaScreen, human; inhibition, % at 2.6 µM; 650,000 compounds, 0.91% hits; AlphaScreen MITF homodimerization, bead proximity signal; AID 1259374, 2018; Microphthalmia-associated transcription factor (Homo sapiens), O75030; in the data active = inhibition above about 50%
TEAD-YAP inh = TEAD-YAP interaction inhibition, primary screen, TEAD-YAP interaction inhibitor project, luminescence, HEK-TIYL cells; 640,000 compounds, 1.4% hits; inhibition, % at 9.12 µM; AID 1259422, 2018; TEAD-Gal4/YAP UAS-luciferase luminescence; in the data active = inhibition above about 32%
GPR151 activ = activators of human GPR151, primary screen, cell-based, PathHunter beta-arrestin, luminescence; activation, % at 11.2 µM; PathHunter beta-arrestin GPR151 cells; G-protein coupled receptor 151 (Homo sapiens), Q8TDV0; 650,000 compounds, 1% hits; AID 1508602, 2020; in the data active = activation above about 4.9%
FBW7 act = FBW7 E3 ligase activators, primary screen, biochemical, AlphaScreen, human. F-box/WD repeat-containing protein 7 (Homo sapiens), Q969H0. AlphaScreen FBW7–phospho-cyclin E peptide binding, activator screen. normalized activity (activation), % at 26.1 µM. 650,000 compounds, 0.13% hits; in the data active = normalized activity above about 1.9%;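 note: purified mutant Fbw7 with reduced substrate affinity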
Target sequence (Q969H0 whole entry, looked up): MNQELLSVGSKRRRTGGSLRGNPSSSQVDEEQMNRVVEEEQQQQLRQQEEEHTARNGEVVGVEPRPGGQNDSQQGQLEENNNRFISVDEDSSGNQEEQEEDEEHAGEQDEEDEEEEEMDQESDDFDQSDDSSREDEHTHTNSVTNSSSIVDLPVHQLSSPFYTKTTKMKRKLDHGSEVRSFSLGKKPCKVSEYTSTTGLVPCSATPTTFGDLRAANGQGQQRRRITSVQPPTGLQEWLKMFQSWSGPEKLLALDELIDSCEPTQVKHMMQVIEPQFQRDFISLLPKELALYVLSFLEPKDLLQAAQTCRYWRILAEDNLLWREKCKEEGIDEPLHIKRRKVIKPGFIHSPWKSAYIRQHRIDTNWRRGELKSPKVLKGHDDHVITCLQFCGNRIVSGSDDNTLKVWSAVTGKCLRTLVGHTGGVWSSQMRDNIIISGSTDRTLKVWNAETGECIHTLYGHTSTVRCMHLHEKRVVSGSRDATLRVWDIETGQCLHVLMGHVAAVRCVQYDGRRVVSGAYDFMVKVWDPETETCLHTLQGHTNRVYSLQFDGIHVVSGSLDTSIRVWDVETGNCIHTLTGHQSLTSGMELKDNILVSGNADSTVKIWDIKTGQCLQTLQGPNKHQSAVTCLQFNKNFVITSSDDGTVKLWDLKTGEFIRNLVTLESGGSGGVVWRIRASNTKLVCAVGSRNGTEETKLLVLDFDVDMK
Large screens that a line does not name were inactive. Compounds with a hit are over-represented: about 3.4% of the library has one in this group of screens.

COc1ccccc1-c1nnc2sc(-c3cc(OC)c(OC)c(OC)c3)nn12	none
N#C/C(=C\c1cccc(Cl)c1Cl)c1nn(-c2ccccc2)c(N)c1C#N	none
O=c1[nH]nc(Cc2ccccc2)c2ccccc12	none
O=C(N/N=C/c1ccccc1C(F)(F)F)c1cccs1	none
CN(C)CP(=O)(O)CCc1ccccc1	FBW7 act 5.1
O=C(c1ccc(-n2cccc2)cc1)N1CCC(c2nnc(-c3ccco3)o2)CC1	FBW7 act 2.2
COP(=O)(OC)c1nc(-c2ccc(Cl)cc2)oc1NCc1ccc2c(c1)OCO2	none
COC(=O)c1ccc(NC(=O)c2cc([N+](=O)[O-])ccc2Br)cc1	TEAD-YAP inh 33
COc1cc(-c2nc(Nc3ccc(C)c(Cl)c3)c3ccccc3n2)cc(OC)c1OC	TEAD-YAP inh 52
NC(=O)c1ccc(-c2nc(NCCN3CCOCC3)c3ncn(-c4ccsc4)c3n2)cc1	TEAD-YAP inh 33
O=C(Nc1ccc(Cl)cc1)Nc1nc2ccccc2s1	none
COc1cc(/C=C2\N=C(c3ccccc3F)OC2=O)cc(I)c1OC(C)=O	none
CC1(C(=O)NCc2ccco2)COC(c2ccccc2)OC1 (stereo unspecified)	none
CCCNc1nc(Nc2cccnc2)nc2c1ncn2-c1ccsc1	TEAD-YAP inh 61
Cc1ccc(CCn2c(C)c(C)c3ccccc32)cn1	none
CC1CC(NC(=O)c2cc3c(=O)n4ccccc4nc3s2)CC(C)(C)C1 (stereo unspecified)	none
Cc1cc(NCCN2CCOCC2)nc(Nc2ccc(N3CCOCC3)cc2)n1	none
CCc1ccc(OCC(=O)Nc2nccs2)cc1	TEAD-YAP inh 86
CS(=O)(=O)Nc1cccc(-c2ccnc(Nc3ccc(-c4ncn[nH]4)cc3)n2)c1	TEAD-YAP inh 72
CCOc1ccc(Nc2nc(-c3cc(OC)c(OC)c(OC)c3)nc3ccccc23)cc1	TEAD-YAP inh 40
CC(C)(C)NC(=O)C(=O)NNC(=O)c1cc([N+](=O)[O-])cc([N+](=O)[O-])c1	none
CC(=O)c1cccc(-c2nc(N)c3ncn(-c4ccsc4)c3n2)c1	TEAD-YAP inh 55.9
Nc1nc(Nc2ccncn2)nc2c1ncn2-c1ccsc1	TEAD-YAP inh 38, FBW7 act 16
CCOc1ccc(C2NN=C(c3ccccc3)S2)cc1 (stereo unspecified)	TEAD-YAP inh 71
N#Cc1c(NC(=O)CCCCl)sc2c1CCCCC2	none
CSc1ccccc1C(=O)Nc1cccc(-c2nc3ccccc3o2)c1	none
O=C(c1ccc(Cl)cc1)c1ccc(OCC(=O)N2CCCC2)cc1	none
C=CCn1c(-c2ccccc2O)n[nH]c1=S	none
Cc1ccc(C(=O)/C=C/Nc2ccccc2C(N)=O)cc1	TEAD-YAP inh 56
COc1cc(C(=O)N/N=C(\C)c2ccc(N)cc2)cc(OC)c1OC	TEAD-YAP inh 49
CC(=O)NCC1CCCN(c2nc3nonc3nc2N2CCCCCC2)C1 (stereo unspecified)	none
N#Cc1ccc(NC(=O)CNCc2ccccc2Cl)cc1	none
COc1ccc(C(=O)Nc2ccccc2Sc2ncnc3sc4c(c23)CCCC4)cc1	none
Cc1ncsc1CCC(=O)N1CCc2nnc(C(C)C)n2CC1	none
CC(C)C(NC(=O)OC(C)(C)C)C(=O)N1CCCC1C(N)=O (stereo unspecified)	FBW7 act 2.0
CCc1cccc(NC(=O)c2ccccc2F)c1	none
Cc1c(/C=C/c2nc3ccccc3s2)cc(C#N)n1C	TEAD-YAP inh 73
CC(C)n1ccc(C(=O)Nc2ccc3c(c2)Cc2ccccc2-3)n1	none
COc1ccc(-c2nc(NCCc3ccc(O)cc3)c3ncn(-c4ccsc4)c3n2)cc1	TEAD-YAP inh 56
O=C1CSC(c2ccc([N+](=O)[O-])cc2)N1c1cc(Cl)cc(Cl)c1 (stereo unspecified)	none
NC(=S)CC(=O)Nc1ccc(Cl)cc1	none
CCOc1ccccc1C1C(C(=O)OC2CCCCC2)=C(C)NC2=C1C(=O)CCC2 (stereo unspecified)	none
CC(=O)Nc1ccc(Nc2ncnc3nc(-c4ccc(N5CCOCC5)nc4)[nH]c23)cc1	none
Cc1cnc(NCCCN2CCCC2=O)nc1NC1CCN(Cc2ccccc2)CC1	none
Cc1nc2sccn2c1C(=O)N1CCN(c2cccc(C(F)(F)F)c2)CC1	TEAD-YAP inh 58
O=C(CSc1n[nH]c(/C=C/c2ccc(F)cc2)n1)Nc1cc(C(=O)O)cc([N+](=O)[O-])c1	TEAD-YAP inh 68.9
Cc1ccc2occ(C(=O)c3ccc(Cl)cc3)c(=O)c2c1	none
Cn1cc(-c2ccnc(NC(=O)Cc3ccc4c(c3)OCO4)c2)cn1	TEAD-YAP inh 33.9
CCOC(=O)/C(=N\Nc1ncnc2ccccc12)c1cccs1	TEAD-YAP inh 36
COC(=O)c1ccc2c(=O)n(CC3CCCO3)c(SCC(=O)Nc3ccc(C)c(Cl)c3)nc2c1 (stereo unspecified)	FBW7 act 3.5
Clc1ccc(OCc2nc(-c3cccnc3)no2)c(Br)c1	none
COc1ccc(C(=O)Nn2nnc3ccccc3c2=O)cc1OC	none
Cc1ccc2oc(-c3cccc(N)c3)nc2c1	none
COc1cc(/C=C2/SC(=S)N(CCCC(=O)O)C2=O)ccc1O	TEAD-YAP inh 60.9
Cc1ccc(C(=O)c2cc([N+](=O)[O-])ccc2N2CCOCC2)cc1C	TEAD-YAP inh 42
O=C(CCc1nnc(-c2ccccc2)o1)NCc1nc2ccccc2s1	none
CC1=NN(c2ccccc2)C(=O)C1C(=O)c1ccccc1 (stereo unspecified)	none
O=C(c1cc2ccccn2n1)N1CCc2ccccc21	TEAD-YAP inh 65.8
CC1=C(C#N)C(c2cc(Cl)ccc2OC(F)F)C(C#N)=C(C)N1	TEAD-YAP inh 44
CCOC(=O)C1CCCN(C(=O)NCc2noc3ccc(C)cc23)C1 (stereo unspecified)	none
c1ccc(Nc2ncnc3nc(-c4ccc(N5CCOCC5)nc4)[nH]c23)cc1	TEAD-YAP inh 53.6
COc1cc(CN2CCN(C/C=C/c3ccccc3)CC2)c([N+](=O)[O-])cc1OC	none
O=C(NCCc1nc(-c2cccnc2)n[nH]1)C1(c2ccc(Cl)cc2)CC1	none
COc1ccc(O)c(/C=N/NC(=O)c2cccc(Br)c2)c1	TEAD-YAP inh 58
O=C(N/N=C\c1cc(Cl)ccc1O)c1cccs1	TEAD-YAP inh 43
O=C(NCC1CCC2(CCN(Cc3ccc4ncccc4c3)CC2)O1)C1CCCO1 (stereo unspecified)	FBW7 act 2.1
CN=c1scc(-c2ccccc2Br)n1/N=C/c1ccc[nH]1	TEAD-YAP inh 88
CCOC(=O)c1ccc(NC(=O)C(=O)NC(C)CCc2ccccc2)cc1 (stereo unspecified)	none
Cc1nc(C)c(-c2csc(Nc3cccc(O)c3)n2)s1	TEAD-YAP inh 35
O=C(COc1ccc(CO)cc1Br)Nc1ccccc1	TEAD-YAP inh 55
O=C(NCc1ccco1)c1ccc(Br)cc1	none
C[C@@H](NC(=O)c1cccnc1)c1ccccc1	none
